High-throughput results (PubChem)
Most compounds without a hit are left out; they make up all but 4.3% or so of the library.
uPA generation = inhibitors of cell surface uPA generation; 330,000 compounds, 0.31% hits; cell surface uPA generation assay, qHTS; Potency, µM (doses to about 38.3 µM), usual class: inhibitors; active = well fitted inhibition curve with a large enough effect; inconclusive = small, poorly fitted or top-dose-only effect; inactive = no such curve, though single readings can be large or run the other way; tested in mouse RAW 264.7 cells; also: nearly all actives have a fitted effect of over 55% in size
Giardia kill = Giardia lamblia killing. AID 540267. activity change, % at 7.66 µM, hits read low. Giardia lamblia trophozoite viability. 340,000 compounds, 0.15% hits; in the data active = activity change below about -80%; inconclusive = between about -30% and that limit;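 also: parasites exposed to compound for two days anaerobically before the ATP read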
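Luminescence from cellular ATP indicates surviving trophozoites (100 cells/well) following 48 hrs anaerobic compound treatment at 37 deg C; signal develops 15-30 min at room temperature.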
MCF10A rereplic = induces DNA re-replication in MCF 10a normal breast cells; MCF 10A DNA re-replication, Hoechst nuclear intensity, 48 h; Potency, µM (doses to about 46.1 µM), hits mostly activators; 350,000 compounds, 2.9% hits; also: nearly all actives have a fitted effect of over 50% in size
SW480 rerep = inducers of DNA re-replication in SW480 colon cancer cells | 340,000 compounds, 1.8% hits | Potency, µM (top dose mostly 46.1 µM), hits mostly activators | AID 624297 | SW480 DNA re-replication, Hoechst DNA content imaging, 48 h; also: nearly all actives have a fitted effect of over 55% in size
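Hoechst fluorescence of nuclei (405 nm excitation, 500-530 nm emission) measured by plate-scanning imager after 48 hr compound exposure at 37 C; re-replication scored as increased number of nuclei with elevated intensity.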
Hits are given with their value; 0 = inactive; ? = inconclusive; - = not tested or not shown; [ ] = remark or other dose. Unless noted, calls follow the shape of the dose curve; as a rule, active = well fitted activation curve with a large enough effect; inconclusive = small, poorly fitted or top-dose-only effect; inactive = no such curve, though single readings can be large or run the other way.

SMILES	uPA generation	Giardia kill	MCF10A rereplic	SW480 rerep
CC(C)(C)OC(=O)C[C@@H]1C/C=C\C[C@@H](CC(=O)N[C@@H](CO)Cc2ccccc2)C(=O)N2CCC[C@@H]2COC1=O	0	0	0	0
CCC(C)n1c(SCC(=O)N(CC)c2c(N)n(Cc3ccccc3)c(=O)[nH]c2=O)nc2ccccc2c1=O (configuration not stated)	0	0	0	0
O=C(COc1ccccc1[N+](=O)[O-])c1ccccc1	0	0	0	0
Cc1ccc(N(C)S(=O)(=O)c2csc(C(N)=O)c2)cc1C	0	0	?	0
COc1ccc(/C=C2\CN(Cc3ccccc3)C/C(=C\c3ccc(OC)cc3)C2=O)cc1	0	0	8.2µM	-
N#C/C(=C\c1cccc(Oc2ccc(C(F)(F)F)cc2[N+](=O)[O-])c1)c1nc2ccccc2[nH]1	0	0	18.4µM	0
Cc1ccc(CNc2ccc3c(c2)OCO3)cc1	-	0	23µM	23µM
CCC(C)C1NC(=O)C(CCNCS(=O)(=O)O)NC(=O)C(NC(=O)C(CCNCS(=O)(=O)O)NC(=O)C(NC(=O)C(CCNCS(=O)(=O)O)NC(=O)CCCCC(C)C)C(C)O)CCNC(=O)C(C(C)O)NC(=O)C(CCNCS(=O)(=O)O)NC(=O)C(CCNCS(=O)(=O)O)NC(=O)C(C(C)CC)NC1=O (configuration not stated)	-	-	?	0
O=c1c(Cl)c(N2CCCCC2)cnn1-c1nc2ccccc2[nH]1	0	?	?	0
Cc1noc(C)c1COc1cccc(C(=O)OCC(=O)N2CC(=O)Nc3ccccc32)c1	0	0	1.8µM	9.2µM
CC(=O)Nc1nc2ccc(S(=O)(=O)N3CCCC3)cc2s1	0	0	0	0
N#CCOc1ccccc1/C=C/c1nc2ccccc2c(=O)[nH]1	0	0	0	13µM
O=C(CN1CCN(c2ccccc2O)CC1)Nc1cc(S(=O)(=O)N2CCCC2)ccc1Cl	0	0	0	0
Cc1cccc(C2=NN(c3ccccc3)[C@@H](C(=O)N3CCOC3=O)[C@@H]2c2ccc(Cl)cc2)c1	0	0	2.3µM	26µM
CCOc1ccc2c(c1)C(C)=CC(C)(C)N2S(=O)(=O)c1ccc(C)cc1	0	0	0	13µM
Cc1ccc(C(c2nnnn2Cc2ccccc2)N2CCN(Cc3ccccc3)CC2)cc1 (configuration not stated)	0	0	16µM	0
Clc1nc2c(-c3ccccc3)nnn2c2ccccc12	?	0	3.66µM	?
c1ccc(Oc2ccc(-c3ccnc4nc(N5CCOCC5)nn34)cc2)cc1	0	0	18µM	16µM
O=C(NCCCO)c1c(O)c2cccc3c2n(c1=O)CCC3	0	0	?	0
O=S(=O)(c1cc(Cl)cc(Cl)c1)N1CCN(c2nc(-c3cccs3)nc3ccccc23)CC1	-	0	-	-
CC(=O)N/N=C/c1ccccc1OCCOc1cccc(C)c1	13µM	0	?	?
COc1cccc(N2CCN(C(=O)c3ccc(CS(=O)c4ccccc4C)o3)CC2)c1 (configuration not stated)	0	0	?	5.8µM
CCOc1ccc2ccccc2c1/C=N\NC(=O)OC	0	0	0	0
CC(C)CCC(CCNCc1ccccn1)c1ccc(Cl)cc1 (configuration not stated)	0	0	?	?
CCOC(=O)c1[nH]c2ccc(F)cc2c1NC(=O)C(C)N1CCc2cc(OC)c(OC)cc2C1 (configuration not stated)	0	0	7.3µM	16µM
SMILES	uPA generation	Giardia kill	MCF10A rereplic	SW480 rerep
C=CCN1C(=O)N/C(=C/c2ccccc2OCC(=O)Nc2ccc(F)cc2)C1=O	0	0	23.1µM	0
Cn1nnc(NC(=S)NC(=O)c2cccs2)n1	0	0	0	?
COc1ccc(NC(=O)c2cc([N+](=O)[O-])ccc2N2CCCC2)cc1	0	0	0	0
O=C(N/N=C\c1ccc([N+](=O)[O-])o1)C1COc2ccccc2O1 (configuration not stated)	0	-82	?	?
Cc1ccc(/C(N)=N/OC(=O)c2ccc3c(c2)OCO3)cc1	0	0	?	0
Cc1cc(-c2nnc(SCC(=O)N3C(C)CCCC3C)o2)no1 (configuration not stated)	0	0	?	6.51µM
O=C(Nc1ccccc1)C1=C(c2ccccc2)S(=O)(=O)CCS1(=O)=O	0	0	?	1.3µM
COc1ccc(-n2c(C)cc(/C=C3\C(=N)N4N=C(CC(=O)N5CCOCC5)SC4=NC3=O)c2C)cc1	0	0	0	0
COc1ccc(-c2nc(-c3ccccc3)c(-c3cc([N+](=O)[O-])ccc3C)[nH]2)cc1OC	0	0	0	0
CCN(Cc1ccccc1)C(=O)C1CCN(Cc2sccc2C)CC1	0	0	0	29µM
O=C1NNC(c2ccccc2)=N/C1=C\c1ccco1	0	0	0	0
Cc1cccc(NC(=O)CSc2nc3ccccc3nc2N2CCCC2)c1	0	0	21µM	0
Cc1cccc(NC(=O)COc2ccccc2C(=O)NC(C)c2ccccc2)c1 (configuration not stated)	0	0	?	0
COc1ccc(CNC(=O)Cn2cccc2C(=O)c2ccccc2)cc1	0	0	0	0
Nc1nc(NC2CC2)c2ncn([C@H]3C=C[C@@H](CO)C3)c2n1	-	-	0	0
COc1cc(NCCCNC(C)C)c2nccc(C)c2c1	0	0	?	?
CCOc1ccccc1C(=O)NCC(=O)NNC(=O)c1cccs1	0	0	0	0
CCOc1ccc(NC(=O)CCC(=O)c2ccc(Br)cc2)cc1	0	0	0	0.65µM
CC(=O)OCC(OC(C)=O)C(OC(C)=O)C(OC(C)=O)C(=O)Nc1ccccc1 (configuration not stated)	0	0	?	?
CCN1CCN(Cc2ccc(NC(=O)c3ccc(C)c(NC(=O)c4cccc5[nH]ccc45)c3)cc2C(F)(F)F)CC1	0	0	?	3.26µM
O=C(OCC(=O)N(C1CCCCC1)C1CCCCC1)c1ccc(Cl)nc1	0	0	0	0
COc1ccc(Br)cc1/C=N/Nc1ccccn1	0	0	23µM	?
CC(C)c1ccc(OCc2ccc(C(=O)N3CCN(c4ccccn4)CC3)cc2)cc1	0	0	23µM	0
O=C(Nc1ccccc1)C1=C[C@H](c2ccc3c(c2)OCO3)C[C@H](OCc2ccc(CO)cc2)O1	0	0	0	?
Cc1ccc(SCc2c(C#N)c3ccccc3n2C)cc1	0	0	0	0
CCN(CC(=O)Nc1ccccc1OC)CC(=O)Nc1ccccc1-c1ccccc1	0	0	15µM	?
COCCOC(=O)N/C=C\c1nc2ccccc2c(=O)[nH]1	0	0	?	16µM
C[C@H](N)C(=O)N[C@@H](C)P(=O)(O)O	-	-	0	0
OC(COc1cccc2ccccc12)CN1CCN(c2ccccc2Cl)CC1 (configuration not stated)	0	0	18µM	?
